Laboratory results as given in PubChem BioAssay (Tox21).
Records with an inconclusive call do not appear. Calls of active or inactive are those of the source. Unless noted, the call rests on the fitted dose curve; in most records, active means well fitted curve in the direction sought with a large enough effect in the repeat runs; inconclusive means weak or mixed curves; inactive means no such curve, though single readings can be large; an effect the other way counts as inactive or inconclusive.

Legend:
[1] = qHTS assay to test for compound auto fluorescence at 535 nm (green) in HEK293 cells (AID 720680)
[2] = qHTS assay to test for compound auto fluorescence at 460 nm (blue) in HEK293 cell free culture (AID 720681); further: potency means the concentration at half of the fitted maximal effect
How it was run: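 Compounds were added to cell-free DMEM with 10% FBS and fluorescence read directly. The blue channel used 405 nm excitation and 460 nm emission, with triamterene as the reference fluorophore.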

[3] = qHTS assay to test for compound auto fluorescence at 535 nm (green) in HEK293 cell free culture (AID 720682)
How it was run: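 Intrinsic compound fluorescence is measured in culture medium containing 10% FBS, with excitation at 485 nm and detection at 535 nm, referenced to fluorescein.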

[4] = qHTS assay to test for compound auto fluorescence at 590 nm (red) in HEK293 cell free culture (AID 720683)
How it was run: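 Cell-free wells of DMEM with 10% FBS received compound, and intrinsic fluorescence was read at excitation/emission 540/590 nm. Values expressed as equivalence to Rose Bengal sodium.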

[5] = qHTS assay to test for compound auto fluorescence at 590 nm (red) in HepG2 cell free culture (AID 720684)
How it was run: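 Compound was pinned into wells holding MEM with 10% FBS and no cells, and red fluorescence was read at Ex/Em 540/590 nm. Signal is expressed as auto fluorescence equivalency relative to Rose Bengal sodium.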

[6] = qHTS assay to test for compound auto fluorescence at 460 nm (blue) in HepG2 cell free culture (AID 720685); further: potency means the concentration at half of the fitted maximal effect
How it was run: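 Compound (23 nL) or DMSO pinned into cell-free MEM with 10% FBS; blue fluorescence read at 405/460 nm excitation/emission, expressed as auto-fluorescence equivalency to triamterene.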

[7] = qHTS assay to test for compound auto fluorescence at 535 nm (green) in HepG2 cell free culture (AID 720686)
[8] = qHTS assay to test for compound auto fluorescence at 460 nm (blue) in HepG2 cells (AID 720687); further: potency means the concentration at half of the fitted maximal effect
How it was run: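 HepG2 cells in MEM with 10% FBS, attached overnight at 37 C, were exposed to compound or DMSO for 1 hr at 37 C, 5% CO2. Blue fluorescence was read at 405/460 nm, with triamterene as reference fluorophore.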

[9] = qHTS assay to identify small molecule antagonists of the glucocorticoid receptor (GR) signaling pathway - cell viability counter screen (AID 720693); further: nearly all actives have a fitted effect of over 55% in size
[10] = qHTS assay for identifying genotoxic compounds that show differential cytotoxicity against isogenic chicken DT40 cell lines with known DNA damage response pathways - wild type cell line (AID 743012); further: nearly all actives have a fitted effect of over 60% in size; further: potency means the concentration at half of the fitted maximal effect
How it was run: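 Using parental DT40 (300 cells/well), compounds delivered in DMSO incubate 40 h at 37 C/5% CO2. CellTiter-Glo reagent then stands 30 min at room temperature, and luminescence gives cell viability.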

[11] = qHTS assay for identifying genotoxic compounds that show differential cytotoxicity against isogenic chicken DT40 cell lines with known DNA damage response pathways - Rev3 mutant cell line (AID 743014); further: nearly all actives have a fitted effect of over 55% in size; further: potency means the concentration at half of the fitted maximal effect
[12] = qHTS assay for identifying genotoxic compounds that show differential cytotoxicity against isogenic chicken DT40 cell lines with known DNA damage response pathways - Rad54/Ku70 mutant cell line (AID 743015); further: nearly all actives have a fitted effect of over 60% in size; further: potency means the concentration at half of the fitted maximal effect
[13] = qHTS assay to identify small molecule antagonists of the androgen receptor (AR) signaling pathway - cell viability counter screen (AID 743033; further: nearly all actives have a fitted effect of over 45% in size)
[14] = qHTS assay to identify small molecule antagonists of the androgen receptor (AR) signaling pathway using the MDA cell line - cell viability counter screen (AID 743041; further: nearly all actives have a fitted effect of over 45% in size; further: potency means the concentration at half of the fitted maximal effect)
How it was run: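 MDA-kb2 AR-luc cells (MMTV-luciferase, AR/GR responsive) treated with compounds plus R1881 agonist for 16 h at 37C. CellTiter-Fluor added at 15.5 h; fluorescence read after 30 min in the same wells.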

[15] = qHTS assay to identify small molecule antagonists of the thyroid receptor (TR) signaling pathway - cell viability counter screen (AID 743064); further: nearly all actives have a fitted effect of over 50% in size; further: potency means the concentration at half of the fitted maximal effect
How it was run: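 Same-well viability check: GH3.TRE-Luc cells stimulated with 1 nM T3 alongside test compound for 23.5 h, followed by CellTiter-Fluor fluorescence.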

[16] = molecular target: Androgen receptor (Homo sapiens) (UniProt P10275); experiment: qHTS assay to identify small molecule antagonists of the androgen receptor (AR) signaling pathway (AID 743035; active means well fitted inhibition curve with a large enough effect in the signal ratio in the repeat runs, not every such curve was filed as active; the % refers to the signal ratio)
How it was run: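 Using qHTS, AR-UAS-bla GripTite HEK293 cells received compound, then R1881, and were cultured 16 h at 37C/5% CO2 before a 2 h room-temperature LiveBLAzer B/G FRET substrate step and fluorescence measurement.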

[17] = molecular target: Androgen receptor (Homo sapiens) (UniProt P10275); experiment: qHTS assay to identify small molecule agonists of the androgen receptor (AR) signaling pathway using the MDA cell line (AID 743040; further: nearly all actives have a fitted effect of over 20% in size)
How it was run: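 MDA-kb2 breast carcinoma cells carrying MMTV-luciferase (responsive to AR and GR), plated 5 h then treated 16 h with compounds at 37C, 0% CO2. Read-out was ONE-Glo luminescence after 30 min at room temperature.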
On the % scale 0 is the no-effect control and ±100 the full control effect; tags describe the fitted curve by direction and shape or compound fluorescence and quenching.

Chain of Androgen receptor (Homo sapiens) (P10275 whole entry, looked up): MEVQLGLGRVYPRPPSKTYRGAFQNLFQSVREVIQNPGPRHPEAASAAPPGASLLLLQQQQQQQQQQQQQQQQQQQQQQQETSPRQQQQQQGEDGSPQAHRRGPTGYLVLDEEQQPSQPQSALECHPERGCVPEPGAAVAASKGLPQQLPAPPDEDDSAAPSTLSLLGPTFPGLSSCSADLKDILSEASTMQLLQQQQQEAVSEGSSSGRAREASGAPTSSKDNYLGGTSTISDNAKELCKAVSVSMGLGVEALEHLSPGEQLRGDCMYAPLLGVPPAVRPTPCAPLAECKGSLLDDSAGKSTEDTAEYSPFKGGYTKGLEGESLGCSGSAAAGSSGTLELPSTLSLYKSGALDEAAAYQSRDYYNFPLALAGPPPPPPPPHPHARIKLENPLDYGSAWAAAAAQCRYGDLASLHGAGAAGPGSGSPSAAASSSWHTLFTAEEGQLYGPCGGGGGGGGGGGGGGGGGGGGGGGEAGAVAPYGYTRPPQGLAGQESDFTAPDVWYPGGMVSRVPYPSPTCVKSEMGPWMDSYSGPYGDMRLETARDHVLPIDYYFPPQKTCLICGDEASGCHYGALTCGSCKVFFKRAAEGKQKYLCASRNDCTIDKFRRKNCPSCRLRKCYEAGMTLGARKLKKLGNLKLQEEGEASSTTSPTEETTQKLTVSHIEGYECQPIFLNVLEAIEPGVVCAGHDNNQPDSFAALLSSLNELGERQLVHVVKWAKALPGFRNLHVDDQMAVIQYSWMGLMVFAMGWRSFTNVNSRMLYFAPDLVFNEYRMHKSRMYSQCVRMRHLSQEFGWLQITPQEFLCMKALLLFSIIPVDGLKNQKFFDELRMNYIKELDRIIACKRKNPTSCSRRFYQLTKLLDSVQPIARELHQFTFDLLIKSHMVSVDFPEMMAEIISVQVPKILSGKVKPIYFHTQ

CCCCCCCCCCCCCCCCBr
inactive: fluorescence, % of fluorescein [1] -0.0178% [at 18.6 µM] | fluorescence, % of fluorescent control [2] 0.102% [at 18.6 µM] | activity change [3] 0.0082% [at 18.6 µM] | fluorescence, % of fluorescent control [4] 0.0252% [at 18.6 µM] | fluorescence, % of Rose Bengal [5] 0.119% [at 18.6 µM] | fluorescence, % of fluorescent control [6] -0.0045% [at 18.6 µM] | fluorescence, % of fluorescein control [7] 0.0028% [at 18.6 µM] | fluorescence, % of fluorescent control [8] -0.0027% [at 18.6 µM] | Potency [9] | Potency [10] | Potency [11] | Potency [12] | Potency [13] | Potency [14] | Potency [15]

C=CC(C)=CCC=C(C)C
inactive: outcome [1] | Potency [2] | outcome [3] | outcome [4] | outcome [5] | Potency [6] | outcome [7] | Potency [8] | Potency [9] | Potency [11] | Potency [13] | Potency [14] | Potency [15]

CCOC(=N)CC(=O)OCC
inactive: outcome [1] | Potency [2] | outcome [3] | outcome [4] | outcome [5] | Potency [6] | outcome [7] | Potency [8] | Potency [10] | Potency [12] | Potency [13] | Potency [14] | Potency [15]

CCn1cc(C(=O)O)c(=O)c2cc(F)c(N3CCNCC3)nc21
inactive: fluorescence, % of fluorescein [1] -0.0016% [at 18.6 µM] | fluorescence, % of fluorescent control [2] -0.0171% [at 18.6 µM] | activity change [3] 0.0215% [at 18.6 µM] | fluorescence, % of fluorescent control [4] -0.252% [at 18.6 µM] | fluorescence, % of Rose Bengal [5] -0.483% [at 18.6 µM] | fluorescence, % of fluorescent control [6] -0.0969% [at 18.6 µM] | fluorescence, % of fluorescein control [7] -0.0379% [at 18.6 µM] | fluorescence, % of fluorescent control [8] -0.0048% [at 18.6 µM] | Potency [9] | Potency [10] | Potency [11] | Potency [12] | Potency [13] | Potency [14] | Potency [15]

OC(CCCN1CCCCC1)(c1ccccc1)c1ccccc1
active: Potency [10] 13.3 µM | Potency [12] 29.8 µM
inactive: outcome [1] | Potency [2] | outcome [3] | outcome [4] | outcome [5] | Potency [6] | outcome [7] | Potency [8] | Potency [9] | Potency [13] | Potency [16] | Potency [17] | Potency [14]

CCCCCCOC(=O)C(C)C
inactive: outcome [1] | Potency [2] | outcome [3] | outcome [4] | outcome [5] | Potency [6] | outcome [7] | Potency [8] | Potency [9] | Potency [10] | Potency [11] | Potency [13] | Potency [14]

C=CC(=O)NCOCC(C)C
inactive: outcome [1] | Potency [2] | outcome [3] | outcome [4] | outcome [5] | Potency [6] | outcome [7] | Potency [8] | Potency [9] | Potency [10] | Potency [12] | Potency [13] | Potency [14] | Potency [15]

Cc1cc(S(=O)(=O)O)ccc1N=Nc1c(O)ccc2ccccc12
active: Potency [11] 61.1 µM | Potency [14] 30.6 µM | Potency [15] 17.2 µM
inactive: outcome [1] | Potency [2] | outcome [3] | outcome [4] | outcome [5] | Potency [6] | outcome [7] | Potency [8] | Potency [9] | Potency [10] | Potency [12] | Potency [13]

CC(=O)Oc1ccc2c(c1)CC[C@@H]1[C@@H]2CC[C@]2(C)[C@@H](O)CC[C@@H]12
inactive: outcome [1] | Potency [2] | outcome [3] | outcome [4] | outcome [5] | Potency [6] | outcome [7] | Potency [8] | Potency [9] | Potency [13] | Potency [14]
active: Potency [10] 29.8 µM | Potency [11] 26.6 µM | Potency [15] 26.6 µM

CC1=C(/C=C/C(C)=C\C=C\C(C)=C\C(=O)O)C(C)(C)CCC1
active: Potency [10] 34.4 µM
inactive: outcome [1] | Potency [2] | outcome [3] | outcome [4] | outcome [5] | Potency [6] | outcome [7] | Potency [8] | Potency [9] | Potency [13] | Potency [14] | Potency [15]

CC(C)(CCl)c1ccccc1
inactive: outcome [1] | Potency [2] | outcome [3] | outcome [4] | outcome [5] | Potency [6] | outcome [7] | Potency [8] | Potency [9] | Potency [10] | Potency [11] | Potency [12] | Potency [13] | Potency [14] | Potency [15]

CCc1c2c(nc3ccc(OC(=O)N4CCC(N5CCCCC5)CC4)cc13)-c1cc3c(c(=O)n1C2)COC(=O)[C@]3(O)CC
active: Potency [2] 12.6 µM | Potency [6] 12.6 µM [fluorescent] | Potency [8] 15.8 µM [fluorescent] | Potency [10] 5.96 µM | Potency [11] 5.96 µM | Potency [12] 4.22 µM
inactive: outcome [1] | outcome [3] | outcome [4] | outcome [5] | outcome [7] | Potency [9] | Potency [14]

O=S1OCCO1
inactive: outcome [1] | Potency [2] | outcome [3] | outcome [4] | outcome [5] | Potency [6] | outcome [7] | Potency [8] | Potency [9] | Potency [10] | Potency [11] | Potency [13] | Potency [14] | Potency [15]

Cc1ccc(S)cc1
inactive: outcome [1] | Potency [2] | outcome [3] | outcome [4] | outcome [5] | Potency [6] | outcome [7] | Potency [8] | Potency [9] | Potency [13] | Potency [14] | Potency [15]
active: Potency [10] 61.1 µM

COC(=O)[C@@H]1CC2=CC(=O)CC[C@]2(C)[C@@]23O[C@@H]2C[C@@]2(C)[C@@H](CC[C@@]24CCC(=O)O4)[C@H]13
inactive: outcome [1] | Potency [2] | outcome [3] | outcome [4] | outcome [5] | Potency [6] | outcome [7] | Potency [8] | Potency [9] | Potency [10] | Potency [11] | Potency [13] | Potency [14] | Potency [15]
